Results on 88 molecules are retold here after ChEMBL document CHEMBL1157539, “Thousands of chemical starting points for antimalarial lead identification” (Nature, 2010).

Fewer than 10 of roughly 13,000 compounds showed an effect of 50% or more. Not all results are given here.

In the test the test system is Plasmodium falciparum. Put plainly: GSK_TCMDC: Inhibition of Plasmodium falciparum 3D7 LDH activity, using an LDH reporter assay. Test compounds present at 2uM. Format: functional, organism-based.
`COc1ccc2nc3cc(Cl)ccc3c(NCCCCNc3c4ccc(Cl)cc4nc4ccc(OC)cc34)c2c1` registered an inhibition of 6%.

Take `CS(=O)(=O)NCCCNCc1cccc(-c2ccc(-c3nc4ccccc4[nH]3)s2)c1`: the inhibition was 6%.

`O=C(NCc1ccc(F)cc1)Nc1ccc(-c2cccc(-c3nc4cc(C(F)(F)F)ccc4[nH]3)c2)cc1` yielded an inhibition of 3%.

As for `O=C(Nc1cccc(C(F)(F)F)c1)c1ccc(S(=O)(=O)NCC2CCN(CC3CCCCC3)CC2)cc1`, the inhibition worked out at 0%.

Consider `N[C@@H](Cc1cc(I)c(Oc2ccc(O)c(C(=O)O)c2)c(I)c1)C(=O)O`, for which the inhibition amounted to 0%.

In turn, `CC(C)CNCc1ccc(-c2ccc(CNC3CCN(Cc4ccccc4)CC3)cc2)cc1` yielded an inhibition of 4%.

Take `CC1(C)N=C(N)N=C(N)N1c1ccc(Cl)cc1`: the inhibition is 0%.

Take `COc1ccc(-c2ccc(NC(=O)c3ccccc3)cc2)cc1CN1CCCN(C)CC1`: the inhibition stood at 3%.

For the molecule `C=CCn1c(=N)c(C(=O)NCc2ccc(F)cc2)cc2c(=O)n3cccc(C)c3nc21`, the inhibition amounted to 0%.

As for `CC(C)(Oc1ccc(Cl)cc1)C(=O)NCCC1CCN(CCCCCNC(=O)/C=C/c2ccc(Cl)c(Cl)c2)CC1`, the inhibition was found to be 0%.

`OC(CNCCCCCCNCC(O)c1ccc(Cl)c(Cl)c1)c1ccc(Cl)c(Cl)c1` (stereo not drawn): the inhibition was found to be 0%.

The molecule `Cc1cccc2nc(-c3ccc(-c4ccc(NC(=O)C(=O)c5cccn5C)cc4)cc3)[nH]c12` showed an inhibition of 8%.

`C[C@H]1CN(Cc2cccc(-c3cc(CNC(=O)c4cccc(CC5CCN(C)CC5)c4)ccc3F)c2)CCN1C` registered an inhibition of 2%.

Regarding `Nc1c(I)cc(C(=O)Nc2ccc3nc4c(c(N)c3c2)CCCC4)cc1I`, the inhibition was 2%.

The molecule `FC(F)(F)c1cccc(Nc2nc3nonc3nc2NC2C3CC4CC(C3)CC2C4)c1` (stereo not drawn) showed an inhibition of 0%.

As to `COc1ccc2nccc([C@@H](O)CN3CCC(NCc4cc5cccc(O)c5[nH]4)CC3)c2c1`, the inhibition was found to be 0%.

Molecule `Fc1ccc2[nH]c(-c3cccc(-c4cccc(CN5CCN(c6cnccn6)CC5)c4)c3)nc2c1` had an inhibition of 0%.

On to `O=C(Cc1ccccc1)NC(c1ccc(Cl)cc1)c1ccc2cccnc2c1O` (stereo not drawn), for which the inhibition came to 0%.

`Cc1noc(C)c1-c1ccc2c(Nc3ccccc3C(C)(C)C)c(C(=O)NCc3ccccc3)cnc2c1` showed an inhibition of 0%.

`Cc1cccc2nc(-c3ccc(-c4cccc(NC(=O)c5cncn5C)c4)s3)[nH]c12` came in with an inhibition of 0%.

On to `CC(C)CNCc1cccc(-c2cccc(CN(CCCN3CCN(C)CC3)C(=O)CCC3CCCC3)c2)c1`, for which the inhibition was found to be 0%.

With `Cc1cc(NC2CCN(CC3CCCCC3)C2)nc(Nc2ccc(Cl)cc2)n1` (stereo not drawn), the inhibition came out at 0%.

Turning to `Cc1noc(C)c1-c1ccc2c(Nc3cccc4c3-c3ccccc3C4=O)c(C(=O)NCc3ccccc3I)cnc2c1`, the inhibition worked out at 2%.

`CC(=O)Nc1ccc(OCCCCN(Cc2ccccc2C(F)(F)F)c2ccc(C#N)c(C(F)(F)F)c2)c(Cl)c1` displayed an inhibition of 0%.

Molecule `COc1ccc(-c2cccc(NC(=O)c3ccc(Cl)cc3)c2)cc1CN1CCNCC1` yielded an inhibition of 0%.

The molecule `COc1ccc2c(NN=Cc3ccc(F)cc3)ccnc2c1` gave an inhibition of 0%.

With `COc1ccc(C=NN=c2cc(C)[nH]c3ccccc23)cc1OC`, the inhibition came out at 0%.

`COC(=O)c1cccc(CNCc2ccc(-c3cccc(-c4nc5cc(C(F)(F)F)ccc5[nH]4)c3)cc2)c1` yielded an inhibition of 6%.

`CCn1c(-c2nonc2N)nc2c(-c3ccccc3)ncc(OCCCCNCCc3ncc[nH]3)c21` gave an inhibition of 0%.

Regarding `CCc1c[nH]c2c(N3CCCS3(=O)=O)cc(C(=O)N[C@@H](Cc3ccccc3)[C@H](O)CNC(C)(C)CCCC(C)C)cc12`, the inhibition is 0%.

`COc1ccc(C2CCC(NCCCCNC(=O)c3ccc(NC(=O)c4ccc(Cl)cc4)cc3)CC2)cc1` (stereo not drawn): the inhibition was determined as 0%.

In turn, `Cc1c(-c2ccc(C(=O)NC3CC(C)(C)NC(C)(C)C3)cc2)[nH]c2cc(Cl)c(Cl)cc12` displayed an inhibition of 0%.

`O=C(Nc1cccc(F)c1)c1ccc(C(=O)NC2CCN(CC3CCCCC3)CC2)cc1` gave an inhibition of 0%.

In turn, `CC(C)NCc1ccc(-c2ccc(NC(=O)c3ccc(C#N)cc3)cc2)cc1` showed an inhibition of 0%.

With `FC(F)(F)c1ccc2[nH]c(-c3ccc(-c4cccc(CN5CCN(c6ccncc6)CC5)c4)cc3)nc2c1`, the inhibition turned out to be 2%.

`O=C(Nc1nc(-c2ccccn2)cc2ccccc12)c1cccc(Cl)c1` returned an inhibition of 0%.

Take `NC(=O)C1CCN(Cc2cccc(-c3cccc(-c4nc5cc(F)ccc5[nH]4)c3)c2)CC1`: the inhibition came to 3%.

Molecule `CC(C)(C)c1ccc(CNC(=O)c2ccc(CNC3CCC(N)CC3)s2)cc1` (stereo not drawn) came in with an inhibition of 4%.

Molecule `CC1(C)N=C(N)N=C(N)N1c1ccc(Cl)c(Cl)c1` showed an inhibition of 0%.

The molecule `Cc1cc(=NN=Cc2ccccc2Cl)c2ccc(F)cc2[nH]1` displayed an inhibition of 0%.

Regarding `Cc1cc(CNCCCCCCCNCc2ccc(-c3ccccc3)cc2)ccc1O`, the inhibition worked out at 0%.

`Cc1cc(=NN=Cc2ccc(F)cc2)c2ccc(C(F)(F)F)cc2[nH]1` registered an inhibition of 0%.

`COc1cc(C=NN=c2cc(C)[nH]c3ccccc23)cc(OC)c1OC` came in with an inhibition of 0%.

As to `O=C(NCCc1ccccc1)N(Cc1ccccc1-c1ccc(CNC2CCCC2)cc1)C1CCN(Cc2ccccc2)CC1`, the inhibition stood at 1%.

In turn, `CCN(CC)CCN(Cc1ccc(-c2ccc(C(F)(F)F)cc2)cc1)C(=O)Cn1c(CCc2cccc(F)c2F)nc(=O)c2ccc(F)cc21` returned an inhibition of 3%.

`COc1ccc(CNCc2ccc(F)cc2)cc1-c1ccc(OC)c(S(=O)(=O)NCCN2CCCC2)c1` gave an inhibition of 5%.

As to `COc1ccc2c(N/N=C/c3cccc([N+](=O)[O-])c3)ccnc2c1`, the inhibition worked out at 5%.

As for `CCCCN1CCN(CCCNc2c3ccccc3nc3ccccc23)CC1`, the inhibition was 0%.

On to `CON=Cc1ccn(-c2ccc(O)c3c2C[C@H]2C[C@H]4[C@H](N(C)C)C(O)=C(C(N)=O)C(=O)[C@@]4(O)C(O)=C2C3=O)c1`, for which the inhibition was 0%.

In turn, `CN(C)Cc1ccc(-c2ccc3c(Nc4ccc(Cl)cc4F)ccnc3c2)o1` showed an inhibition of 0%.

`CN(C)c1ccc(-c2nc3cc(N)ccc3[nH]2)cc1`: the inhibition amounted to 0%.

Take `Cc1cc(O)c(-c2cccc(Oc3ccc(Cl)cc3)c2)c(C)n1`: the inhibition stood at 0%.

For the molecule `O=C(CNC(=O)c1ccc(O)cc1)Nc1ccc(-c2cccc(-c3nc4cc(C(F)(F)F)ccc4[nH]3)c2)cc1`, the inhibition was 3%.

Molecule `CCOc1cc[nH]c(=O)n1` showed an inhibition of 5%.

`O=C(NCCCCN1CCC(c2ccc3c(c2OCCO)CCCC3)CC1)c1ccc2oc(-c3ccc(C(F)(F)F)cc3)cc2c1` had an inhibition of 4%.

For the molecule `FC(F)(F)COc1ccc2ccccc2c1CCNCCCCNCCc1c(OCC(F)(F)F)ccc2ccccc12`, the inhibition is 0%.

`COc1ccc2nccc(N3CCC(CCNCc4cc5c(cn4)OCCO5)CC3)c2n1` registered an inhibition of 7%.

Take `Cc1c2ccc(N(C)c3ccnc(Nc4ccc5c(c4)nc(NC(C)C)n5C)n3)cc2nn1C`: the inhibition worked out at 0%.

Regarding `COc1ccc(CNC(=O)Nc2cccc(-c3csc(NC(=N)N)n3)c2)cc1`, the inhibition turned out to be 1%.

`O=C(C=Cc1ccc(Cl)c(Cl)c1)NCCCCCN1CCC(CCNC(=O)/C=C/c2ccccc2)CC1` showed an inhibition of 0%.

On to `CCN(CC)CCN(Cc1ccc(-c2ccc(C(F)(F)F)cc2)cc1)C(=O)Cn1c(CCc2ccc(F)cc2)nc(=O)c2ccccc21`, for which the inhibition amounted to 0%.

As for `Cn1cccc1C(=O)C(=O)Nc1cccc(-c2ccc(-c3nc4cc(C(F)(F)F)ccc4[nH]3)cc2)c1`, the inhibition stood at 0%.

In turn, `CC(=O)Nc1ccc(C(=O)Nc2cccc(-c3cccc(-c4nc5cc(F)ccc5[nH]4)c3)c2)cn1` yielded an inhibition of 1%.

For the molecule `Nc1ncc(-c2ccc3nccc(-c4ccncc4)c3c2)cc1S(=O)(=O)N1CCCCC1`, the inhibition was 3%.

In turn, `Cc1cc(NCC(c2ccccc2)c2ccccc2)nc(NCC2CCCCC2)n1` registered an inhibition of 3%.

`N#Cc1cccc(C(=O)Nc2ccc(-c3ccc(CN4CCCC4)cc3)cc2)c1` came in with an inhibition of 0%.

`Cc1[nH]c(C)c(-c2ccc(OCc3cc(F)cc(F)c3)nc2)c(=O)c1Cl` yielded an inhibition of 0%.

Consider `CC(=O)Nc1ccc(CCNC(C)Cc2ccc(C(=O)Nc3ccc(CC(C)NCCc4cccc(Cl)c4)cc3)cc2)cc1` (stereo not drawn), for which the inhibition was 0%.

`c1cc(-c2ccc(CNCCCN3CCOCC3)cc2)cc(-c2nc3ccccc3[nH]2)c1` came in with an inhibition of 0%.

On to `Clc1ccccc1C=NN=c1cc[nH]c2ccccc12`, for which the inhibition amounted to 0%.

Regarding `O=C1CCCN1CCCNCc1ccc(-c2ccc(-c3nc4cc(F)ccc4[nH]3)cc2)cc1`, the inhibition came to 0%.

As for `Cc1[nH]c(C)c(-c2ccc(C#Cc3ccc(F)cc3F)cc2)c(=O)c1Br`, the inhibition stood at 0%.

In turn, `COc1ccc(OC)c(-c2ccc(=O)n(CC(=O)Nc3cccc4ccccc34)n2)c1` yielded an inhibition of 3%.

Consider `CC(C)(C)c1ccc(CNC(=O)/C=C/c2ccc(-c3nc4cc(C(C)(C)C)ccc4[nH]3)cc2)cc1`, for which the inhibition came to 0%.

`CN(C)CCCN1CCN(Cc2ccc(-c3ccc(-c4nc5ccccc5[nH]4)s3)cc2)CC1` returned an inhibition of 4%.

Take `CC(C)Nc1nc(NCCc2c[nH]cn2)nc(Nc2ccc(Oc3ccccc3)cc2)n1`: the inhibition is 1%.

Take `CN1CCC(NC(=O)c2cc(Oc3ccc4c(c3)CCN4C(=O)Nc3cccc(C(F)(F)F)c3)ccn2)CC1`: the inhibition turned out to be 0%.

Take `FC(F)(F)COc1c(CCNCCCCNCCc2ccc3ccccc3c2OCC(F)(F)F)ccc2ccccc12`: the inhibition was found to be 0%.

Turning to `CN(CCN)Cc1cccc(-c2cccc(-c3nc4cc(C(F)(F)F)ccc4[nH]3)c2)c1`, the inhibition came out at 0%.

`CC(C)CCCC(C)NC[C@@H](O)[C@H](Cc1ccccc1)NC(=O)c1cc(N2CCCC2=O)cc(N(c2ccccc2)S(C)(=O)=O)c1` (stereo partly drawn): the inhibition is 0%.

Take `ON=C(c1nc2ccccc2[nH]1)c1nc2ccccc2[nH]1`: the inhibition turned out to be 6%.

In turn, `O=S(=O)(NCCN1CCCC1)c1cccc(-c2ccc(CNCc3ccsc3)cc2)c1` registered an inhibition of 6%.

Regarding `COc1cccc(CCc2nc3c(N4CCC(Cc5ccccc5)CC4)cccc3n2CC2CNCCO2)c1` (stereo not drawn), the inhibition amounted to 4%.

For the molecule `CCN(CC)CCN(Cc1ccc(-c2ccc(C(F)(F)F)cc2)cc1)C(=O)Cn1c(CCc2ccc(F)c(C#N)c2)nc(=O)c2ccccc21`, the inhibition worked out at 0%.

Consider `CCc1c(CCNCCCCCCNCCc2ccc(Br)cc2)ccc(O)c1O`, for which the inhibition is 0%.

`Nc1c2c(nc3ccc(Oc4ccc(Cl)cc4)cc13)CCCC2` registered an inhibition of 0%.

Turning to `Cc1cc(N[C@@H](Cc2ccccc2)C(=O)NCc2cccs2)nc(NCCc2ccccn2)n1`, the inhibition came out at 0%.

As for `COc1cc(C=CC(=O)N2CCC(CCN3CCC(c4c[nH]c5ccccc45)CC3)CC2)cc(OC)c1`, the inhibition came out at 0%.
